The source of these data is PubChem BioAssay (NCATS).

Results filed as inconclusive are left out. Active and inactive are the calls of the source. The call rests on the fitted dose curve; in most records, active means well fitted cell-killing curve with a large enough effect; inconclusive means small, poorly fitted or top-dose-only effect, or effect the other way; inactive means no such curve, though single readings can be large or run the other way.

The nature of assay [1]: Quantitative High-Throughput drug screen in 47 multiple myeloma cell lines against the NCATS MIPE library collection: PE2_PLB cell viability assay (AID 1919869). Further: nearly all actives have a fitted effect of over 35% in size. The note with it: PE2_PLB myeloma cells viability, ATP luminescence, 48 h; series mostly up to 45.8 µM. A digest of the protocol: (§1)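 MIPE 4.0 approved/investigational drugs; 500 cells/well; 48 h 37 °C humidified 5% CO2; CTG luminescence readout; DMSO = 100%, media = 0% viability.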

A short description of assay [2]: Quantitative High-Throughput drug screen in 47 multiple myeloma cell lines against the NCATS MIPE library collection: RPMI8226_ATCC cell viability assay (AID 1919871). Further: nearly all actives have a fitted effect of over 30% in size. As to conditions: RPMI8226 myeloma viability, CellTiter-Glo ATP luminescence, 48 h; series mostly up to 45.8 µM. An outline of the steps: as §1
Background: In ATP-based viability assays light output follows the ATP content of the culture.

The nature of assay [3]: Quantitative High-Throughput drug screen in 47 multiple myeloma cell lines against the NCATS MIPE library collection: OPM2_DSMZ cell viability assay (AID 1919872). Further: nearly all actives have a fitted effect of over 30% in size. As to conditions: OPM2 myeloma viability, CellTiter-Glo ATP luminescence, 48 h; series mostly up to 45.8 µM. A digest of the protocol: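 CellTiter-Glo ATP luminescence gave viability after 48 h compound treatment at 37C of 500 multiple myeloma cells per well. Normalisation used DMSO-only wells as 100% and media-only wells as 0% viability; primary qHTS of approved and investigational drugs.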

A short description of assay [4]: Quantitative High-Throughput drug screen in 47 multiple myeloma cell lines against the NCATS MIPE library collection: KMS28BM_JCRB cell viability assay (AID 1919874). Further: nearly all actives have a fitted effect of over 35% in size. As to conditions: CellTiter-Glo ATP, 48 h; series mostly up to 45.8 µM. An outline of the steps:
as §1

The nature of assay [5]: Quantitative High-Throughput drug screen in 47 multiple myeloma cell lines against the NCATS MIPE library collection: KMS11_JCRBsus cell viability assay (AID 1919873). Further: nearly all actives have a fitted effect of over 50% in size. The note with it: KMS11 myeloma viability, CellTiter-Glo ATP luminescence, 48 h; series mostly up to 45.8 µM. An outline of the steps: as §1
Assay [6] is described as follows: Quantitative High-Throughput drug screen in 47 multiple myeloma cell lines against the NCATS MIPE library collection: PCM6_Riken cell viability assay (AID 1919870). Further: nearly all actives have a fitted effect of over 30% in size. The note with it: CellTiter-Glo ATP, 48 h; series mostly up to 45.8 µM. A digest of the protocol: as §1
Potency means the concentration at half of the fitted maximal effect.

Regarding `C[C@]12CCC3=C4CCC(=O)C=C4CC[C@@H]3[C@H]1CC[C@@]2(O)CC#N`, the Potency entry in assay [1], in assay [2], in assay [3] and in assay [4] was “inactive” each time.
Turning to `C=C[C@@H]1CN2CCC1C[C@@H]2C(O)c1ccnc2ccc(OC)cc12` (some centres not stated), the Potency entry in assay [1], in assay [3], in assay [5] and in assay [4] was “inactive” in each case.
In the case of `CS(=O)(=O)c1ccc(C2=C(c3ccccc3)C(=O)OC2)cc1`, the Potency result in assay [6], in assay [2], in assay [3] and in assay [5] was “inactive” throughout.
With `CC(=O)NCCC(=O)N[C@@H](CCC(N)=O)C(=O)N[C@@H](CO)C(=O)N[C@@H](CCC(N)=O)C(=O)N[C@@H](CCC(N)=O)C(=O)N[C@H](C(=O)N[C@@H](Cc1ccccc1)C(=O)N[C@]1(C)CCCCCCC=CCCC[C@@](C)(C(=O)N[C@@H](CCC(N)=O)C(=O)N[C@@H](CC(N)=O)C(N)=O)NC(=O)[C@H](CC(C)C)NC(=O)[C@H](CC(C)C)NC(=O)[C@@H](CCCNC(=N)N)NC(=O)[C@H](Cc2c[nH]c3ccccc23)NC(=O)[C@H](CC(C)C)NC(=O)[C@H](CC(N)=O)NC1=O)[C@H](C)O`, the Potency is 20.9 µM (active) in assay [1] and 9.35 µM (active) in assay [2]. The Potency entry in assay [4] was “inactive”.
Turning to `Cc1cc2c(cc1C1(c3ccc(C(=O)O)cn3)CC1)C(C)(C)CCC2(C)C`, the Potency in assay [1] is 26.4 µM (active); in assay [2], 0.0118 µM (active). The Potency entry in assay [5] was “inactive”.
In the case of `CN(C)N=Nc1nc[nH]c1C(N)=O`, the Potency result in assay [6], in assay [2], in assay [3] and in assay [5] was “inactive” throughout.
On to `COC(=O)[C@H](c1ccccc1Cl)N1CCc2sccc2C1`, for which the Potency entry in assay [6], in assay [2], in assay [3], in assay [5] and in assay [4] was “inactive” in each case.
`N#CC(=C1Nc2ccccc2S1)c1ccnc(OCc2ccc(CN3CCOCC3)cc2)n1`: the Potency in assay [1] was 5.26 µM (active); in assay [2], 20.9 µM (active); in assay [5] it was 1.05 µM (active).
On to `COc1cc2c(cc1OC)CC(=O)N(CCCN(C)C[C@H]1Cc3cc(OC)c(OC)cc31)CC2`, for which the Potency entry in assay [6], in assay [3] and in assay [4] was “inactive” in each case. Further, in assay [2], the Potency was 11.8 µM (active).
`Cc1cnc(-c2cc(N3CCN(C(=O)CCS(C)(=O)=O)CC3)ncc2Cl)c(C)c1`: the Potency entry in assay [6], in assay [2] and in assay [3] was “inactive” throughout.
Consider `CO[C@H]1C=CO[C@@]2(C)Oc3c(C)c(O)c4c(O)c(c(C=NN5CCN(C)CC5)c(O)c4c3C2=O)NC(=O)C(C)=CC=C[C@H](C)[C@H](O)[C@@H](C)[C@@H](O)[C@@H](C)[C@H](OC(C)=O)[C@H]1C`, for which the Potency result in assay [6], in assay [2], in assay [3] and in assay [4] was “inactive” in each case.
On to `O=C(O)c1nc(=O)[nH]c(=O)[nH]1`, for which the Potency result in assay [6] and in assay [3] was “inactive” throughout. In addition, the figures for the Potency in assay [2] and in assay [5] were 10.2 µM (active) and 11.5 µM (active), respectively.
Take `CO[C@H]1O[C@@H]2O[C@@]3(C)CC[C@@H]4[C@@H](C)CC[C@@H]([C@H]1C)[C@@]24OO3`: the Potency result in assay [6], in assay [3] and in assay [5] was “inactive” in each case. In assay [2], the Potency was 0.833 µM (active).
Consider `O=C(NCCCCN1CCOCC1)c1cc2ccccc2o1`, for which the Potency result in assay [6], in assay [2], in assay [3], in assay [5] and in assay [4] was “inactive” each time.
Take `CCCCC(C)(C)[C@H](O)C=C[C@H]1[C@H](O)CC(=O)[C@H]1CC=CCCCC(=O)O`: the results for the Potency in assay [6] and in assay [2] were 26.4 µM (active) and 8.33 µM (active), respectively. The Potency entry in assay [4] was “inactive”.
As for `COc1nccc(-c2c(-c3ccc(F)cc3)ncn2C2CCC(O)CC2)n1` (configuration not stated), the values for the Potency in assay [1], in assay [2] and in assay [5] were 18.7 µM (active), 1.18 µM (active) and 4.18 µM (active), respectively.
In the case of `COc1ccnc(CS(=O)c2nc3ccc(OC(F)F)cc3[nH]2)c1OC` (configuration not stated), the Potency entry in assay [1], in assay [2], in assay [3] and in assay [4] was “inactive” each time.
As to `COc1cc(F)c(C(C)C)cc1-c1ccc(C(F)(F)F)cc1CN1C(=O)O[C@H](c2cc(C(F)(F)F)cc(C(F)(F)F)c2)[C@@H]1C`, the Potency in assay [2] is 1.66 µM (active). Moreover, the Potency entry in assay [3], in assay [5] and in assay [4] was “inactive” throughout.
In the case of `Nc1ccc(-c2ccc3ncc4ccc(=O)n(-c5cccc(C(F)(F)F)c5)c4c3c2)cn1`, the Potency in assay [3] was 0.0059 µM (active).
Regarding `COc1cc2nccc(Oc3ccc(NC(=O)Nc4cc(C)on4)c(Cl)c3)c2cc1OC`, the values for the Potency in assay [2] and in assay [5] were 23.5 µM (active) and 20.9 µM (active), respectively.
Take `C[C@@H]1CCO[C@H]2Cn3cc(C(=O)NCc4ccc(F)cc4F)c(=O)c(O)c3C(=O)N12`: the Potency was 23.5 µM (active) in assay [6], 18.7 µM (active) in assay [5] and 16.6 µM (active) in assay [4]. Besides, the Potency result in assay [3] is “inactive”.
For the molecule `O=C(O)CCNc1cc(N2CCc3ccccc3CC2)nc(-c2ccccn2)n1`, the Potency result in assay [2], in assay [3] and in assay [5] was “inactive” in each case.
`CO[C@H]1/C=C\O[C@@]2(C)Oc3c(C)c(O)c4c(O)c(c5c(nc6cc(C)ccn65)c4c3C2=O)NC(=O)C(C)=CC=C[C@H](C)[C@H](O)[C@@H](C)[C@@H](O)[C@@H](C)[C@H](OC(C)=O)[C@H]1C`: in assay [2], the Potency was 20.9 µM (active). Moreover, the Potency entry in assay [3] and in assay [5] was “inactive” throughout.
With `CC(C)N(CCCNC(=O)Nc1ccc(C(C)(C)C)cc1)C[C@H]1O[C@@H](n2cc(Br)c3c(N)ncnc32)[C@H](O)[C@H]1O`, the values for the Potency in assay [6], in assay [3] and in assay [5] were 23.5 µM (active), 23.5 µM (active) and 18.7 µM (active), respectively.
As to `C=C1c2cccc(O)c2C(O)=C2C(=O)[C@@]3(O)C(O)=C(C(N)=O)C(=O)[C@@H](N(C)C)[C@@H]3[C@@H](O)[C@H]12`, the Potency in assay [6] is 16.6 µM (active). The Potency result in assay [5] is “inactive”.
Take `Cc1nc2c([nH]1)CCN(C(=O)c1ccc(NC(=O)c3ccccc3-c3ccccc3)cc1)c1ccccc1-2`: the Potency result in assay [3] and in assay [4] was “inactive” each time.
For the molecule `CCCCC(F)(F)[C@@]1(O)CC[C@H]2[C@H](CC(=O)[C@@H]2CCCCCCC(=O)O)O1`, the Potency entry in assay [6], in assay [3], in assay [5] and in assay [4] was “inactive” in each case.
